Experimental data from PubChem BioAssay AID1159580 (chemical genetic matrix, 2015).
“And” between values parts separate entries of the source, which are not always exact repeats. Equal entries are not always repeated. Screen size: about 5,500 compounds; about 2,000 (36%) were called active. About 18% were inconclusive and are not listed. No stated cut-off is given here; in the data, active means normalized growth mostly below about 0.91 (no sharp cut-off); inconclusive means no clear call, values can overlap the other calls; inactive means mostly above about 0.92. This is one part of the list.

Assay: chemical genetic growth profiling, strain panel (AID 1159580);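 further: tested at 20 µM; growth read once vehicle control cultures reached saturation at 30 °C; 1 = growth at the plate median or of vehicle wells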
Settings: S. cerevisiae deletion strains, growth OD

Measured: normalized growth

CC(=O)Nc1ccc(O)cc1
inactive: locus YAL021C, strain ccr4, stronger effect = lower value 1.02 | locus YAL026C, strain drs2, stronger effect = lower value 1.02 | locus YAL030W, strain snc1, stronger effect = lower value 1.02 | locus YBL061C, strain skt5, stronger effect = lower value 1.02 | locus YBR009C, strain hhf1, stronger effect = lower value 1.01 | locus YBR021W, strain FUR4, stronger effect = lower value 1.09 | locus YBR023C, strain chs3, stronger effect = lower value 1.02 | locus YBR171W, strain sec66, stronger effect = lower value 1.02 | locus YBR229C, strain ROT2, stronger effect = lower value 0.985 | locus YBR231C, strain swc5, stronger effect = lower value 1.02 | locus YBR279W, strain paf1, stronger effect = lower value 1 | locus YCL011C, strain gbp2, stronger effect = lower value 1.01 | locus YCL016C, strain dcc1, stronger effect = lower value 1.01 | locus YCL029C, strain bik1, stronger effect = lower value 0.979 | locus YCL069W, strain vba3, stronger effect = lower value 1.01 | locus YCR088W, strain abp1, stronger effect = lower value 1.01 | locus YDL005C, strain med2, stronger effect = lower value 1.02 | locus YDL035C, strain GPR1, stronger effect = lower value 0.984 | locus YDL040C, strain nat1, stronger effect = lower value 1.01 | locus YDL074C, strain BRE1, stronger effect = lower value 1.05 | locus YDL101C, strain DUN1, stronger effect = lower value 1.01 | locus YDL134C, strain PPH21, stronger effect = lower value 0.985 | locus YDL185W, strain tfp1, stronger effect = lower value 0.935 | locus YDL192W, strain arf1, stronger effect = lower value 0.981 | locus YDR001C, strain nth1, stronger effect = lower value 1.02 | locus YDR069C, strain doa4, stronger effect = lower value 1.02 | locus YDR101C, strain arx1, stronger effect = lower value 0.988 | locus YDR137W, strain rgp1, stronger effect = lower value 1.01 | locus YDR159W, strain sac3, stronger effect = lower value 1.01 | locus YDR162C, strain NBP2, stronger effect = lower value 0.951 | locus YDR195W, strain ref2 1.01 | locus YDR297W, strain sur2, stronger effect = lower value 1.02 | locus YDR318W, strain mcm21, stronger effect = lower value 0.973 | locus YDR334W, strain swr1, stronger effect = lower value 1.02 | locus YDR335W, strain msn5, stronger effect = lower value 1.01 | locus YDR388W, stronger effect = lower value 0.988 | locus YDR392W, strain spt3, stronger effect = lower value 0.993 | locus YDR502C, strain sam2, stronger effect = lower value 1 | locus YEL003W, strain gim4, stronger effect = lower value 1.03 | locus YEL037C, strain rad23, stronger effect = lower value 1.02 | locus YEL061C, strain CIN8 (second series), stronger effect = lower value 1.01 | locus YEL061C, strain CIN8, stronger effect = lower value 0.971 | locus YER015W, strain faa2, stronger effect = lower value 1 | locus YER016W, strain bim1, stronger effect = lower value 0.987 | locus YER110C, stronger effect = lower value 0.992 | locus YER111C, strain swi4, stronger effect = lower value 1.01 | locus YER155C, strain BEM2 (second series), stronger effect = lower value 1.02 | locus YER155C, strain BEM2, stronger effect = lower value 0.978 | locus YER167W, strain BCK2, stronger effect = lower value 0.991 | locus YFR010W, strain ubp6, stronger effect = lower value 1.01 | locus YGL078C, strain dbp3, stronger effect = lower value 0.936 | locus YGL086W, strain mad1, stronger effect = lower value 0.987 | locus YGL167C, strain pmr1, stronger effect = lower value 1.03 | locus YGL173C, strain kem1, stronger effect = lower value 1.02 | locus YGL227W, strain vid30, stronger effect = lower value 1.02 | locus YGL240W, strain doc1, stronger effect = lower value 1.01 | locus YGL248W, strain PDE1, stronger effect = lower value 0.982 | locus YGL253W, strain hxk2, stronger effect = lower value 1.01 | locus YGR135W, strain pre9, stronger effect = lower value 0.996 | locus YGR229C, strain SMI1, stronger effect = lower value 0.972 | locus YGR252W, strain gcn5, stronger effect = lower value 1.16 | locus YHR013C, strain ard1, stronger effect = lower value 1.02 | locus YHR027C, strain rpn1, stronger effect = lower value 1.01 | locus YHR030C, strain SLT2, stronger effect = lower value 0.985 and 0.986 | locus YHR079C, strain IRE1 (second series), stronger effect = lower value 0.987 | locus YHR079C, strain IRE1, stronger effect = lower value 0.986 | locus YHR094C, strain hxt1, stronger effect = lower value 0.979 | locus YHR129C, strain ARP1, stronger effect = lower value 0.977 | locus YHR142W, strain chs7, stronger effect = lower value 1.01 | locus YHR200W, strain rpn10, stronger effect = lower value 0.983 | locus YIL066C, strain RNR3, stronger effect = lower value 0.977 | locus YIL073C, strain SPO22, stronger effect = lower value 1.04 | locus YIL125W, strain kgd1, stronger effect = lower value 0.944 | locus YIR030C, strain dcg1, stronger effect = lower value 0.977 | locus YJL092W, strain hpr5, stronger effect = lower value 1 | locus YJL095W, strain BCK1 (second series), stronger effect = lower value 1.02 | locus YJL095W, strain BCK1, stronger effect = lower value 1 and 0.986 | locus YJL115W, strain asf1, stronger effect = lower value 1.02 | locus YJL129C, strain trk1, stronger effect = lower value 1.01 | locus YJL134W, strain LCB3, stronger effect = lower value 0.981 | locus YJL154C, strain vps35, stronger effect = lower value 1.01 | locus YJL164C, strain tpk1, stronger effect = lower value 0.997 | locus YJL166W, strain qcr8, stronger effect = lower value 1 | locus YJL168C, strain set2, stronger effect = lower value 0.975 | locus YJL187C, strain SWE1 (second series), stronger effect = lower value 1.01 | locus YJR043C, strain POL32, stronger effect = lower value 0.978 | locus YJR066W, strain TOR1, stronger effect = lower value 0.99
